Source: PubChem BioAssay (NCI)
Compounds without any hit were thinned out: in the full panel of roughly 83,000, 20% have a hit.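 Results are percent growth after 48 hours of single-concentration exposure. 100 means growth as in untreated cells, lower positive values show inhibition; negative values down to -100 show cell death.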 A number with no mark means an inactive call. Active and inactive are the calls of the source. How the source made its calls: active means growth percent below 10; inactive means the rest.

Tested on: NCI-H322M lung
Experiment: NCI-60 one-dose screen, 48 h (100 = growth as untreated, 0 = no growth, -100 = all killed)
Conditions: 10 µM unless noted

Question: How did the growth turn out when `Cc1ccc(Cc2cnc(NC(=O)c3ccc(/C=C4\SC(=S)N(C)C4=O)cc3)s2)cc1` was run?
Answer: The growth was 35.9%.

Question: For `Cc1ccc(C(=O)CSc2nc3ccc(F)cc3c(=O)n2-c2ccc(Cl)cc2)cc1`, which growth is on record?
Answer: The growth was 64.8%.

Question: How did the growth turn out when `C[C@H](Nc1nc(NCCc2ccccc2)nc2ccccc12)c1ccccc1` was run?
Answer: The growth was -55.9% (active).

Question: With `COc1cc(-c2ccc(/C=N/NC(=O)c3[nH]c4ccc(Br)cc4c3-c3ccccc3)s2)cc(OC)c1OC` as the compound, how does the growth read?
Answer: Its growth is 90.2%.

Question: `OCNc1ccc(-n2cnc3cc(-c4ccc(O)cc4)ccc32)cc1C(F)(F)F` was tested. Which growth did it give?
Answer: Its growth is 46.3%.

Question: `COc1cc(OC)cc(C(=O)Nc2cccc(-c3cn(-c4ccc(S(N)(=O)=O)cc4)nn3)c2)c1` was tested. Which growth did it give?
Answer: The growth was 89.9%.

Question: For `COc1ccc2[nH]c(O)c(N=NC(=O)COc3ccc(NC(=O)Nc4ccccc4)cc3)c2c1`, which growth is on record?
Answer: Its growth is 37.2%.

Question: With `Cc1ccc2c(N)c(C(=O)Nc3ccc(OC(F)(F)F)cc3)sc2n1` as the compound, how does the growth read?
Answer: The growth was 82.5%.

Question: Which growth does the source give for `COc1cc(/C=C/C(=O)c2ccc(C)cc2)ccc1Oc1nc(Nc2ccc(F)cc2)nc(N(C)C)n1` here?
Answer: Its growth is 74.1%.

Question: For `N#Cc1c(NCc2ccccc2)n[nH]c1Nc1ccccc1`, which growth is on record?
Answer: The growth was 65.1%.

Question: How did the growth turn out when `CC(C)c1sc(NC(=O)c2cc(NC(=O)c3cc(NC(=O)c4cscn4)cn3C)cn2C)nc1C(=O)NCCCN(C)C` was run?
Answer: Its growth is 19.9%.

Question: Which growth does the source give for `CCOc1ccc(C(=O)NC(=S)Nc2ccc(S(N)(=O)=O)cc2)cc1` here?
Answer: The growth was 101% [100 µM].

Question: With `Nc1cccc(SCc2cc3ccccc3[nH]c2=O)c1` as the compound, how does the growth read?
Answer: Its growth is 73.3%.

Question: For `CC1=C(C(=O)c2ccccc2)C(c2ccc(-n3cncn3)cc2)n2c(nc3ccccc32)N1` (stereo not given), which growth is on record?
Answer: The growth was 79.5%.

Question: `O=C(c1ccc(OCCN2CCOCC2)cc1)C1[C@H](c2ccc(Cl)cc2)[C@@H](c2ccccc2)NC12C(=O)Nc1ccc(Cl)cc12` (stereo not given in full) was tested. Which growth did it give?
Answer: The growth was 55.6%.

Question: Which growth does the source give for `CCCCCCCCc1ccc(S(=O)(=O)Nc2ccc(CC)cc2C(=O)O)cc1` here?
Answer: The growth was 95.2%.

Question: How did the growth turn out when `COc1cc2oc(-c3cccc(C(=O)Nc4cccc([N+](=O)[O-])c4)c3)cc(=O)c2c(OC)c1OC` was run?
Answer: Its growth is 40.2%.

Question: Which growth does the source give for `C=C1CC[C@@H]2[C@]3(C)COC(c4ccccc4)O[C@@H]3CC[C@@]2(C)[C@@H]1C/C=C1/C(=O)OCC1OC(C)=O` (stereo not given in full) here?
Answer: The growth was 62.1%.

Question: With `C=C1CC[C@@H]2[C@]3(C)COC(c4cn[nH]c4-c4ccc(C)cc4)O[C@@H]3CC[C@@]2(C)[C@@H]1C/C=C1/C(=O)OCC1O` (stereo not given in full) as the compound, how does the growth read?
Answer: Its growth is 79.9%.

Question: For `CC(C)CSc1nc(NCCc2c[nH]c3ccccc23)c(C#N)c(-c2ccc(Cl)cc2)n1`, which growth is on record?
Answer: The growth was 86.5%.

Question: With `NS(=O)(=O)c1ccc(-n2cc(-c3cccc(NC(=O)c4cc(Cl)cc(Cl)c4)c3)nn2)cc1` as the compound, how does the growth read?
Answer: Its growth is 68.8%.

Question: `C=C1CCC2C3(C)COC(c4ccc(F)cc4)OC3CCC2(C)C1C/C=C1/C(=O)OCC1O` (stereo not given) was tested. Which growth did it give?
Answer: The growth was 27%.

Question: `CCN1C(=O)/C(=N\N=C(/C)c2ccc3c(c2)Nc2ccccc2S3)c2cc(Cl)ccc21` was tested. Which growth did it give?
Answer: Its growth is 91.3%.

Question: For `N#Cc1c(-c2cccc3ccccc23)cc(-c2cccc(OCC(=O)O)c2)[nH]c1=O`, which growth is on record?
Answer: Its growth is 96.1%.

Question: How did the growth turn out when `O=C(COc1ccc(NC(=O)Nc2ccccc2)cc1)N=Nc1c(O)[nH]c2ccc([N+](=O)[O-])cc12` was run?
Answer: Its growth is 37.7%.
